# Experimental data published in the supplement of paper PMC10037445.
# The full ranking holds about 2,900 compounds; the median of “NF-kB SEAP reporter activity, fold change vs agonist alone” is about 0.99, and the highest 2% start at about 2.6. This is one part of a sample in which the highest values are shown more often than they occur.
# Legend:
# [1] = test system: RAW-Dual; experiment: NF-kB SEAP reporter activity, fold change vs agonist alone; cytotoxicity flag (confluency mask): not cytotoxic; higher = enhanced NF-kB activity
# Outline: (§1)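 Reporter activity is given as fold change relative to agonist-alone wells. To measure it, 50 nL of library stock was pin-tooled onto RAW-Dual macrophages (50,000 cells/well, DMEM, 384-well plates), a PRR agonist followed 1 h later, and cells stayed at 37 °C, 5% CO2. Twenty hours on, supernatant was assayed for IRF (QuantiLuc luminescence) and NF-κB (QuantiBlue, 620 nm absorbance), and wells under 70% of agonist-control IncuCyte confluency in both mask sets were marked cytotoxic.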
# [2] = test system: RAW-Dual; experiment: NF-kB SEAP reporter activity, fold change vs agonist alone; higher = enhanced NF-kB activity; details: library stock concentration (final ~1000-fold dilution): 10 mM
# Outline: as §1
# [3] = test system: RAW-Dual; experiment: NF-kB SEAP reporter activity, fold change vs agonist alone; cytotoxicity flag (confluency mask): cytotoxic (confluency <70% of control); higher = enhanced NF-kB activity
# Outline: as §1
# [4] = agonist: ODN 1826 (TLR9) 0.5 ug/mL
# [5] = agonist: Pam2CSK4 (TLR2/6) 0.1 ug/mL
# [6] = agonist: Pam3CSK4 (TLR2/1) 0.1 ug/mL
# [7] = cytotoxicity flag (confluency mask): not cytotoxic, agonist: Imiquimod (TLR7) […]
# [8] = cytotoxicity flag (confluency mask): not cytotoxic, agonist: MPLA (TLR4) […]
# [9] = cytotoxicity flag (confluency mask): cytotoxic (confluency <70% of control), agonist: Imiquimod (TLR7) […]
# [10] = cytotoxicity flag (confluency mask): cytotoxic (confluency <70% of control), agonist: MPLA (TLR4) […]
smiles,measurement,setting,value
CC(=O)OC1(C(C)=O)CCC2C3C=C(Cl)C4=CC(=O)C5CC5C4(C)C3CCC21C (centres undefined) (library stock concentration (final ~1000-fold dilution): 10 mM),NF-kB SEAP reporter activity,[1]; agonist: LPS (TLR4) 0.1 ug/mL,1.2
same,NF-kB SEAP reporter activity,[1]; [4],1.01
same,NF-kB SEAP reporter activity,[1]; [5],0.777
same,NF-kB SEAP reporter activity,[1]; [6],1.08
CC(=O)OC1(C(C)=O)CCC2C3C=C(Cl)C4=CC(=O)C5CC5C4(C)C3CCC21C (centres undefined),NF-kB SEAP reporter activity,[2]; [7],1.26
same,NF-kB SEAP reporter activity,[2]; [8],1.21
C[C@H]1[C@@H](O)O[C@@H]2OC3(C)CC[C@H]4[C@H](C)CC[C@@H]1[C@@]24OO3 (library stock concentration (final ~1000-fold dilution): 10 mM),NF-kB SEAP reporter activity,[1]; agonist: LPS (TLR4) 0.1 ug/mL,3.41
same,NF-kB SEAP reporter activity,[1]; [4],1.13
same,NF-kB SEAP reporter activity,[1]; [5],1.1
same,NF-kB SEAP reporter activity,[1]; [6],0.848
CC1CCC2C(C)C(OC(=O)CCC(=O)O)OC3OC4(C)CCC1C32OO4 (centres undefined) (library stock concentration (final ~1000-fold dilution): 10 mM),NF-kB SEAP reporter activity,[1]; agonist: LPS (TLR4) 0.1 ug/mL,5.12
same,NF-kB SEAP reporter activity,[1]; [4],1.67
same,NF-kB SEAP reporter activity,[1]; [5],1.02
same,NF-kB SEAP reporter activity,[1]; [6],1.44
C[C@H]1[C@@H](O)O[C@@H]2OC3(C)CC[C@H]4[C@H](C)CC[C@@H]1[C@@]24OO3,NF-kB SEAP reporter activity,[2]; [7],1.32
same,NF-kB SEAP reporter activity,[2]; [8],1.97
CC1CCC2C(C)C(OC(=O)CCC(=O)O)OC3OC4(C)CCC1C32OO4 (centres undefined),NF-kB SEAP reporter activity,[2]; [7],1.84
same,NF-kB SEAP reporter activity,[2]; [8],2.5
Nc1nonc1/C(=N\O)Nc1ccc(F)c(Cl)c1,NF-kB SEAP reporter activity,[2]; [7],0.904
same,NF-kB SEAP reporter activity,[2]; [8],0.933
Nc1nonc1/C(=N\O)Nc1ccc(F)c(Cl)c1 (library stock concentration (final ~1000-fold dilution): 10 mM),NF-kB SEAP reporter activity,[1]; agonist: LPS (TLR4) 0.1 ug/mL,1.01
same,NF-kB SEAP reporter activity,[1]; [4],0.882
same,NF-kB SEAP reporter activity,[1]; [5],0.938
same,NF-kB SEAP reporter activity,[1]; [6],0.585
COc1ccc2cc1Oc1ccc(cc1)CC1c3c(cc4c(c3Oc3cc5c(cc3OC)CCN(C)C5C2)OCO4)CCN1C (centres undefined),NF-kB SEAP reporter activity,[2]; [9],1.58
same,NF-kB SEAP reporter activity,[2]; [10],2.32
COc1ccc2cc1Oc1ccc(cc1)CC1c3c(cc4c(c3Oc3cc5c(cc3OC)CCN(C)C5C2)OCO4)CCN1C (centres undefined) (library stock concentration (final ~1000-fold dilution): 10 mM),NF-kB SEAP reporter activity,[3]; agonist: LPS (TLR4) 0.1 ug/mL,1.44
same,NF-kB SEAP reporter activity,[3]; [4],0.251
same,NF-kB SEAP reporter activity,[3]; [5],1.42
same,NF-kB SEAP reporter activity,[3]; [6],1.01
CN1CCN(Cc2ccc(NC(=O)Nc3ccc(Oc4ccnc(N)n4)cc3)cc2C(F)(F)F)CC1,NF-kB SEAP reporter activity,[2]; [9],0.146
same,NF-kB SEAP reporter activity,[2]; [10],0.248
CN1CCN(Cc2ccc(NC(=O)Nc3ccc(Oc4ccnc(N)n4)cc3)cc2C(F)(F)F)CC1 (library stock concentration (final ~1000-fold dilution): 10 mM),NF-kB SEAP reporter activity,[3]; agonist: LPS (TLR4) 0.1 ug/mL,0.293
same,NF-kB SEAP reporter activity,[3]; [4],0.197
same,NF-kB SEAP reporter activity,[3]; [5],0.0678
same,NF-kB SEAP reporter activity,[3]; [6],0.129
OC1C=C2CCN3Cc4cc5c(cc4C(C1O)C23)OCO5 (centres undefined) (library stock concentration (final ~1000-fold dilution): 10 mM),NF-kB SEAP reporter activity,[3]; agonist: LPS (TLR4) 0.1 ug/mL,1.54
same,NF-kB SEAP reporter activity,[3]; [4],1.05
same,NF-kB SEAP reporter activity,[3]; [5],0.33
same,NF-kB SEAP reporter activity,[3]; [6],0.552
OC1C=C2CCN3Cc4cc5c(cc4C(C1O)C23)OCO5 (centres undefined),NF-kB SEAP reporter activity,[2]; [9],2.07
same,NF-kB SEAP reporter activity,[2]; [10],1.61
CNCCC(Oc1ccccc1C)c1ccccc1.Cl (centres undefined) (library stock concentration (final ~1000-fold dilution): 10 mM),NF-kB SEAP reporter activity,[1]; agonist: LPS (TLR4) 0.1 ug/mL,1.15
same,NF-kB SEAP reporter activity,[1]; [4],0.76
same,NF-kB SEAP reporter activity,[1]; [5],0.791
same,NF-kB SEAP reporter activity,[1]; [6],1.01
CNCCC(Oc1ccccc1C)c1ccccc1.Cl (centres undefined),NF-kB SEAP reporter activity,[2]; [7],1.52
same,NF-kB SEAP reporter activity,[2]; [8],1.15
NC(=O)C(=Cn1cnc(-c2cc(C(F)(F)F)cc(C(F)(F)F)c2)n1)c1cncnc1,NF-kB SEAP reporter activity,[2]; [7],0.765
same,NF-kB SEAP reporter activity,[2]; [8],0.772
NC(=O)C(=Cn1cnc(-c2cc(C(F)(F)F)cc(C(F)(F)F)c2)n1)c1cncnc1 (library stock concentration (final ~1000-fold dilution): 10 mM),NF-kB SEAP reporter activity,[1]; agonist: LPS (TLR4) 0.1 ug/mL,0.331
same,NF-kB SEAP reporter activity,[1]; [4],0.334
same,NF-kB SEAP reporter activity,[1]; [5],0.13
same,NF-kB SEAP reporter activity,[1]; [6],0.148
COc1cc2ncnc(Nc3ccc(Oc4ccccc4)cc3C)c2cc1OC.Cl (library stock concentration (final ~1000-fold dilution): 10 mM),NF-kB SEAP reporter activity,[1]; agonist: LPS (TLR4) 0.1 ug/mL,1.05
same,NF-kB SEAP reporter activity,[1]; [4],0.422
same,NF-kB SEAP reporter activity,[1]; [5],0.297
same,NF-kB SEAP reporter activity,[1]; [6],0.42
COc1cc2ncnc(Nc3ccc(Oc4ccccc4)cc3C)c2cc1OC.Cl,NF-kB SEAP reporter activity,[2]; [7],1.37
same,NF-kB SEAP reporter activity,[2]; [8],0.792
CN(C)CC1CCn2cc(c3ccccc32)C2=C(C(=O)NC2=O)c2cn(c3ccccc23)CCO1.Cl (centres undefined),NF-kB SEAP reporter activity,[2]; [9],1.68
same,NF-kB SEAP reporter activity,[2]; [10],2.13
CN(C)CC1CCn2cc(c3ccccc32)C2=C(C(=O)NC2=O)c2cn(c3ccccc23)CCO1.Cl (centres undefined) (library stock concentration (final ~1000-fold dilution): 10 mM),NF-kB SEAP reporter activity,[3]; agonist: LPS (TLR4) 0.1 ug/mL,3.03
same,NF-kB SEAP reporter activity,[3]; [4],0.276
same,NF-kB SEAP reporter activity,[3]; [5],1.55
same,NF-kB SEAP reporter activity,[3]; [6],1.77
O=C(Nc1ccccc1)c1cc([N+](=O)[O-])ccc1Cl (library stock concentration (final ~1000-fold dilution): 10 mM),NF-kB SEAP reporter activity,[1]; agonist: LPS (TLR4) 0.1 ug/mL,0.722
same,NF-kB SEAP reporter activity,[1]; [4],0.873
same,NF-kB SEAP reporter activity,[1]; [5],0.881
same,NF-kB SEAP reporter activity,[1]; [6],0.836
O=C(Nc1ccccc1)c1cc([N+](=O)[O-])ccc1Cl,NF-kB SEAP reporter activity,[2]; [7],1.37
same,NF-kB SEAP reporter activity,[2]; [8],0.89
CS(=O)(=O)Nc1ccc([N+](=O)[O-])cc1Oc1ccccc1 (library stock concentration (final ~1000-fold dilution): 10 mM),NF-kB SEAP reporter activity,[1]; agonist: LPS (TLR4) 0.1 ug/mL,1.05
same,NF-kB SEAP reporter activity,[1]; [4],0.993
same,NF-kB SEAP reporter activity,[1]; [5],0.937
same,NF-kB SEAP reporter activity,[1]; [6],0.873
CS(=O)(=O)Nc1ccc([N+](=O)[O-])cc1Oc1ccccc1,NF-kB SEAP reporter activity,[2]; [7],0.516
same,NF-kB SEAP reporter activity,[2]; [8],1.08
O=C(Nc1ccc([N+](=O)[O-])cc1O)Nc1ccccc1Br,NF-kB SEAP reporter activity,[2]; [9],1.47
same,NF-kB SEAP reporter activity,[2]; [10],1.48
O=C(Nc1ccc([N+](=O)[O-])cc1O)Nc1ccccc1Br (library stock concentration (final ~1000-fold dilution): 10 mM),NF-kB SEAP reporter activity,[3]; agonist: LPS (TLR4) 0.1 ug/mL,2.98
same,NF-kB SEAP reporter activity,[3]; [4],2.14
same,NF-kB SEAP reporter activity,[3]; [5],0.989
same,NF-kB SEAP reporter activity,[3]; [6],1.7
